Test [1] in a line: APR_HepG2_CellCycleArrest_24hr: Apredica 24-hour HepG2 Assay for Cell Cycle Arrest (AID 2282905).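 Further: cell cycle arrest scored as ratio of 2N to 4N nuclear DNA content.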 As to conditions: imaging, actives raise or lower the signal. In short, it runs like this: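 After 24 h exposure at 0.39–200 uM in 0.5% DMSO, fixed cells received Hoechst 33342 staining. Imaging quantified per-nucleus DNA content; gain or loss fitted against DMSO controls.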
Test [2] is described as follows: APR_HepG2_NuclearSize_24hr: Apredica 24-hour HepG2 Assay for Nuclear Size (AID 2282907). As to conditions: high-content imaging, actives raise or lower the signal. In short, it runs like this: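 Nuclear size from Hoechst 33342-stained, formaldehyde-fixed HepG2 nuclei imaged by high-content microscopy, after 24 h dosing at ten concentrations from 0.39 to 200 uM in 0.5% DMSO; gain or loss relative to DMSO baseline.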

Test [3] can be described thus: APR_HepG2_CellLoss_24hr: Apredica 24-hour HepG2 Assay for Cell Loss (AID 2282908).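 On AC50: fit in both directions so a hit may be cell loss or gain.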 Conditions: high-content imaging. Summed up: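 Nuclei stained with Hoechst 33342 after formaldehyde fixation (3.7%) were imaged at 20x to count cells. Exposure lasted 24 hr, at ten concentrations from 0.39 to 200 uM in duplicate, with 0.5% v/v DMSO. Fit bidirectional, relative to DMSO.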

Test [4] can be described thus: APR_HepG2_MicrotubuleCSK_24hr: Apredica 24-hour HepG2 Assay for Microtubule CSK Stabilty (AID 2282909). Conditions: HepG2 microtubule cytoskeleton imaging, actives raise or lower the signal. Summed up:
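Fixed HepG2 cells were stained for alpha-tubulin and imaged after 24 hr exposure to ten concentrations spanning 0.39–200 uM in 0.5% DMSO. Signal change was fitted in both directions relative to DMSO; taxol was the positive control.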

Test [5] is described as follows: APR_HepG2_MitoticArrest_24hr: Apredica 24-hour HepG2 Assay for Mitotic Arrest (AID 2282910). As to conditions: high-content imaging, actives raise or lower the signal. Summed up: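 Treatment lasted 24 hr in the human HepG2 line at 0.39–200 uM, solvent held at 0.5% DMSO. Fixed cells were stained with Hoechst 33342 and anti-phospho-histone H3, imaged at 20x, and analysed by gain- or loss-of-signal fitting against DMSO.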

Test [6] can be described thus: APR_HepG2_MitoMembPot_24hr: Apredica 24-hour HepG2 Assay for Mitochondrial Membrane Potential (AID 2282911). As to conditions: imaging, actives raise or lower the signal. In short, it runs like this:
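HepG2 human liver cells were exposed 24 hr to compounds at 0.39–200 uM (final DMSO 0.5% v/v) in duplicate. MitoTracker Red CMXRos (250 nM, 30 min) was loaded before formaldehyde fixation; fluorescence was imaged by ArrayScan HCS and fitted bidirectionally versus DMSO.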

Test [7] can be described thus: APR_HepG2_MitoMass_24hr: Apredica 24-hour HepG2 Assay for Mitochondrial Mass (AID 2282912). As to conditions: high-content imaging, actives raise or lower the signal. Summed up:
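Endpoint is MitoTracker Red CMXRos (250 nM, 30 min, pre-fixation) intensity from 20x high-content imaging, nuclei located by Hoechst. Human HepG2 cells received ten concentrations from 0.39 to 200 uM in 0.5% DMSO for 24 hr, duplicate wells. Bidirectional fit relative to DMSO.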

Test [8] is described as follows: APR_HepG2_CellCycleArrest_72hr: Apredica 72-hour HepG2 Assay for Cell Cycle Arrest (AID 2282914). Conditions: high-content imaging, actives raise or lower the signal. Summed up: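 HepG2 cells were exposed to compounds at 0.39–200 uM (0.5% v/v DMSO final, duplicates) for 72 hr, fixed in 3.7% formaldehyde, permeabilized and stained with Hoechst 33342. Nuclear DNA content was quantified by high-content imaging; gain or loss of signal was fitted bidirectionally against DMSO.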

Test [9] in a line: APR_HepG2_CellLoss_72hr: Apredica 72-hour HepG2 Assay for Cell Loss (AID 2282915). As to conditions: high-content imaging. In short, it runs like this: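 HepG2 cells were exposed for 72 hr to compounds at 0.39–200 uM (ten concentrations, duplicate) in 0.5% v/v final DMSO. Nuclei were stained with Hoechst 33342 after 3.7% formaldehyde fixation, imaged at 20x, and counted; fits bidirectional versus DMSO.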

Test [10] can be described thus: APR_HepG2_P-H2AX_72hr: Apredica 72-hour HepG2 Assay for H2AX Phosphorylation (AID 2282916).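 Further: phospho-histone H2A.x immunostain intensity per cell marking DNA damage.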 As to conditions: imaging, actives raise or lower the signal. In short, it runs like this:
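Phospho-histone H2A.x immunofluorescence, multiplexed with Hoechst and c-Jun, quantified by high-content imaging. Compounds applied to HepG2 for 72 h across ten concentrations (0.39–200 uM, 0.5% DMSO), in duplicate; DMSO baseline.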

Test [11] can be described thus: APR_HepG2_MitoMembPot_72hr: Apredica 72-hour HepG2 Assay for Mitochondrial Membrane Potential (AID 2282917). Conditions: imaging, actives raise or lower the signal. In short, it runs like this: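 HepG2 cells exposed 72 h to compounds at 0.39–200 uM (0.5% v/v DMSO, duplicates); MitoTracker Red CMXRos 250 nM loaded 30 min before 3.7% formaldehyde fixation, imaged by HCS fluorescence. Bidirectional fit versus DMSO.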

Test [12] can be described thus: APR_HepG2_MitoticArrest_72hr: Apredica 72-hour HepG2 Assay for Mitotic Arrest (AID 2282918). Conditions: high-content imaging, actives raise or lower the signal. Summed up:
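HepG2 cells were exposed for 72 hr to compound at 0.39–200 uM (10 concentrations, duplicate) in 0.5% v/v DMSO, fixed in 3.7% formaldehyde, immunostained for phospho-histone H3 with Hoechst 33342 and imaged by high-content fluorescence; bidirectional fits versus DMSO.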

Test [13] can be described thus: APR_HepG2_P-H2AX_24hr: Apredica 24-hour HepG2 Assay for H2AX Phosphorylation (AID 2282920). As to conditions: high-content imaging, actives raise or lower the signal. Summed up: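 HepG2 human liver cells were exposed for 24 hr to compounds at 0.39–200 uM in duplicate, with 0.5% v/v DMSO final. Fixed cells were immunostained for phospho-histone H2A.x plus Hoechst 33342, imaged by HCS fluorescence, and fitted bidirectionally against DMSO.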

Test [14] in a line: APR_HepG2_StressKinase_72hr: Apredica 72-hour HepG2 Assay for Stress Kinase (AID 2282921). As to conditions: HepG2 stress kinase (phospho-c-Jun) imaging, actives raise or lower the signal. In short, it runs like this:
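Stress kinase signal is phospho-c-Jun immunofluorescence (1:500 primary, Cy3 secondary) in fixed, permeabilized human HepG2 cells imaged at 20x. Exposure lasted 72 hr over ten concentrations from 0.39 to 200 uM, 0.5% DMSO, in duplicate. Bidirectional fit versus DMSO.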

Test [15] in a line: APR_HepG2_StressKinase_24hr: Apredica 24-hour HepG2 Assay for Stress Kinase (AID 2282922). Conditions: HepG2 stress kinase (phospho-c-Jun) imaging, actives raise or lower the signal. In short, it runs like this:
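After 24 hr compound treatment (up to 200 uM, final DMSO 0.5% v/v), HepG2 cells are fixed and multiplex-labeled; phospho-c-Jun intensity is captured by high-content fluorescence imaging and analyzed relative to DMSO.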

The nature of test [16]: APR_HepG2_p53Act_72hr: Apredica 72-hour HepG2 Assay for p53 Activation (AID 2282923).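 Further: average cellular p53 protein immunofluorescence intensity in HepG2 cells.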 As to conditions: high-content imaging, actives raise or lower the signal. Summed up:
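After 72 h with compound (ten points, 0.39 to 200 uM, final DMSO 0.5% v/v), fixed HepG2 cells were labelled with sheep anti-p53 and Hoechst 33342 and imaged; gain or loss versus DMSO scored.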

A short description of test [17]: APR_HepG2_MitoMass_72hr: Apredica 72-hour HepG2 Assay for Mitochondrial Mass (AID 2282924).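 Further: MitoTracker Red CMXRos stain intensity per cell imaged as mitochondrial mass.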 Conditions: high-content imaging, actives raise or lower the signal. Summed up:
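Steps: treat HepG2 72 hr (0.39–200 uM, duplicate wells); load MitoTracker Red CMXRos, 250 nM, 30 min; fix with 3.7% formaldehyde, permeabilise with 0.5% Triton X-100; capture images, nuclei via Hoechst 33342; fit bidirectionally against DMSO.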

Test [18] in a line: APR_HepG2_NuclearSize_72hr: Apredica 72-hour HepG2 Assay for Nuclear Size (AID 2282925). As to conditions: high-content imaging, actives raise or lower the signal. In short, it runs like this:
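Compounds (0.39–200 uM, final DMSO 0.5%) were applied to HepG2 for 72 hr. Cells were then formaldehyde-fixed, permeabilized and labelled with Hoechst 33342. Nuclear diameter was quantified from six images per well.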

Test [19] is described as follows: APR_HepG2_MicrotubuleCSK_72hr: Apredica 72-hour HepG2 Assay for Microtubule CSK Stabilty (AID 2282919). As to conditions: HepG2 microtubule cytoskeleton, high-content imaging, actives raise or lower the signal. Summed up: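 Ten-point dosing (0.39–200 uM, 0.5% DMSO) of HepG2 for 72 hr, with taxol as the cytoskeletal positive control. The cells were formaldehyde-fixed and then stained with alpha-tubulin/Cy5 and Hoechst. Imaging at 20x used a −2 um Z offset for tubulin.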

A short description of test [20]: APR_HepG2_p53Act_24hr: Apredica 24-hour HepG2 Assay for p53 Activation (AID 2282913).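 Further: p53 protein immunofluorescence averaged per cell in HepG2 with Hoechst nuclei.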 As to conditions: high-content imaging, actives raise or lower the signal. Summed up: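 HepG2 cells exposed 24 hr to compounds at 0.39–200 uM (10 concentrations, duplicate), final DMSO 0.5% v/v. After formaldehyde fixation and Triton permeabilization, p53 was immunolabeled (sheep anti-p53, Cy5 secondary) with Hoechst 33342 nuclear counterstain, then imaged by high-content fluorescence microscopy.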

Activity calls are given as the source filed them. How the source made its calls: active means hit-call score of the fitted dose curve at least 0.9, where 1 is the maximum; inactive means score below 0.9.

Broadly, the AC50 is the midpoint of the concentration-response curve, whichever way the signal moves. On to `CC(C)(C)OOC(C)(C)CCC(C)(C)OOC(C)(C)C`, for which the compound was classed as inactive in test [1], in test [2], in test [3], in [4], in test [5] and in test [6]. Moreover, the call in [10], in test [13], in [14], in [15], in [16] and in test [17] was inactive. In addition, the call in [18] was inactive. Also, the AC50 was 56.5 µM (active) in [7]; 55.1 µM (active) in [8]; 56.1 µM (active) in [9]; 52.8 µM (active) in [11]; 54.8 µM (active) in test [12].
Take `O=[N+]([O-])C(Br)(CO)CO`: the AC50 was 116 µM (active) in [1], 25.6 µM (active) in [3], 84.6 µM (active) in [6] and 35.5 µM (active) in test [9]. Moreover, the result in [2], in [4], in test [5], in test [7], in [8] and in test [10] was inactive. Besides, the result in test [11], in test [12], in test [19], in test [13], in test [14] and in [15] was inactive. Moreover, the call in test [17] was inactive.
Consider `Cc1ccc([N+](=O)[O-])cc1`, for which the outcome in test [2], in test [3], in test [4], in test [5], in [6] and in test [7] was inactive. Also, the compound was called inactive in test [20], in [8], in test [9], in test [10], in test [11] and in [12]. In addition, the call in [19], in test [13], in test [14], in test [15], in [16] and in test [17] was inactive.
For the compound `Clc1ccc(Cl)c(Cl)c1`, the outcome in test [1], in [2], in test [3], in test [4], in test [5] and in test [6] was inactive. For the same compound, the compound was classed as inactive in test [7], in test [8], in test [9], in test [10], in test [11] and in [12]. For the same compound, the outcome in [13], in test [14], in test [15], in [16], in [17] and in test [18] was inactive.
Regarding `ClC1=C(Cl)C2(Cl)C3C(Cl)C=CC3C1(Cl)C2(Cl)Cl` (centres undefined), the concentration at half-maximal activity (AC50) in [1] was 40.9 µM (active); in test [2], 101 µM (active); in test [3], 99.2 µM (active); in test [4], 68.7 µM (active); in [5] it was 76.8 µM (active); in test [7], 55 µM (active). Further, the AC50 was 26.7 µM (active) in test [8]; 56 µM (active) in [9]; 65.9 µM (active) in test [10]; 51.3 µM (active) in [12]; 80.7 µM (active) in [13]; 84.8 µM (active) in test [14]. Further, the AC50 is 63.7 µM (active) in [16] and 88.9 µM (active) in test [17]. The compound was classed as inactive in test [6], in [11] and in test [15].
Take `CCCCCOC(=O)c1ccccc1C(=O)OCCCCC`: the outcome in test [2], in [3], in [4], in test [5], in test [6] and in test [7] was inactive. Besides, the compound was classed as inactive in test [20], in test [10], in test [11], in test [12], in test [19] and in test [13]. Further, the call in test [14], in test [15], in test [16] and in [17] was inactive. Also, the AC50 is 95.9 µM (active) in test [8] and 106 µM (active) in test [9].
`c1ccc(N=Nc2ccccc2)cc1`: the AC50 in test [1] was 63.1 µM (active). For the same compound, the result in test [2], in test [3], in test [4], in test [5], in test [6] and in test [7] was inactive. In addition, the call in test [8], in [9], in [10], in test [11], in test [12] and in [13] was inactive. The call in [14], in [15], in test [16], in [17] and in test [18] was inactive.

Source of the values: PubChem BioAssay (EPA / NIEHS).
